Screens: PubChem BioAssay, National Center for Advancing Translational Sciences (NCATS)
Rows were chosen to be rich in hits. Some 8% of all compounds tested hit in one or more screens of this group.
SW480 rereplic = induces DNA re-replication in SW480 colon adenocarcinoma cells | SW480 DNA re-replication, Hoechst DNA content imaging, 48 h | Potency, µM (doses to about 46.1 µM), for inactives: at the highest dose re-replication activation, actives largely listed as activators | actives 1.8% (n = 340,000); also: % of control where 0% means no effect; nearly all actives have a fitted effect of over 55% in size
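Quantitative HTS format with DMSO vehicle controls; 48 hr drug incubation at 37 C, then 40 min Hoechst staining and scanning imager measurement at 405 nm excitation.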
HT1080 IDH1KD tx = HT-1080 IDH1 knockdown cell toxicity (counter line) | HT-1080 IDH1 knockdown viability, ATP luminescence, 48 h | actives 2% (n = 360,000) | Potency, µM (highest dose often 46.1 µM), without a hit: top-dose activity, negative = toxicity, most hits filed as cytotoxic;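 also: 0% = DMSO wells and -100% = cell-free medium wells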
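Assay cells: HT-1080 with IDH1 knockdown, 750 per well, RPMI/5% FBS. Exposure: 48 h at 37 °C following 2 h pre-incubation. Read: CellTiter-Glo luminescence; fitted concentration-response, curve class assigned.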
KB-V1 cytotox = KB-V1 MDR subline cytotoxicity; KB-V1 MDR cells viability, CellTiter-Glo, 72 h; Potency, µM (titrated, usually from 46.1 µM), most hits filed as cytotoxic; actives 3.4% (n = 400,000); AID 1347076; also: % is scaled to controls: 0 for no effect and ±100 for the full control effect; nearly all actives have a fitted effect of over 60% in size
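qHTS viability screen in drug-selected KB-V1 MDR cells: 72 h compound treatment at 37 degrees C, ATP luminescence end point.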
HT1080NT lethal = kills 2HG-producing HT-1080-NT fibrosarcoma cells; HT-1080-NT fibrosarcoma viability, CellTiter-Glo ATP luminescence, 48 h; Potency, µM (series often up to 46.1 µM), for the others: top-dose activity, negative = less viability, actives largely listed as cytotoxic; actives 1.6% (n = 360,000); AID 686970;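 also: NT is the 2HG producing partner of a matched IDH1 knockdown line; 0% = DMSO-treated cells and -100% = media-only wells without cells; nearly all actives have a fitted effect of over 55% in size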
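Toxicity toward the 2HG-producing NT line was scored as %Activity, normalised to DMSO and no-cell wells, from CellTiter-Glo luminescence after 48 hours' treatment.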
KB-3-1 tox = KB-3-1 parental cell cytotoxicity; actives 1.4% (n = 400,000); Potency, µM (doses to about 46.1 µM), usual class: cytotoxic; KB-3-1 viability, CellTiter-Glo ATP luminescence, 72 h; also: % is scaled to controls: 0 for no effect and ±100 for the full control effect; nearly all actives have a fitted effect of over 60% in size
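Parental KB-3-1 adenocarcinoma cells in phenol-red-free DMEM with 10% FBS were pin-treated with compounds at several concentrations, incubated 72 h at 37 °C, and viability read by CellTiter-Glo luminescence; concentration-effect curves were fitted after normalization.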
MCF10A rerep = induces DNA re-replication in MCF 10a normal breast cells; actives 2.9% (n = 350,000); Potency, µM (titrated, usually from 46.1 µM), without a hit: top-dose activity, positive = re-replication, hits mostly activators; AID 624296; MCF 10A DNA re-replication, Hoechst nuclear intensity, 48 h; also: % of control where 0% means no effect; nearly all actives have a fitted effect of over 50% in size
Starred values were filed as active, the others as inactive; i = inactive; ? = inconclusive; . = no result shown; ! = a repeat was not active; [ ] = dose if it differs, or a comment. Calls follow the shape of the dose curve; as a rule, active = well fitted curve in the direction sought with a large enough effect; inconclusive = small, poorly fitted or top-dose-only effect, or another doubt; inactive = no such curve, though single readings can be large; an effect the other way counts as inactive or inconclusive. Potency is read from the fitted curve at half-maximal effect.

SMILES	SW480 rereplic	HT1080 IDH1KD tx	KB-V1 cytotox	HT1080NT lethal	KB-3-1 tox	MCF10A rerep
Cc1ccc(-n2ncc(C(=O)NC3CCN(Cc4ccccc4)CC3)c2C2CCN(C(=O)OC(C)(C)C)CC2)cc1C	.	.	i	.	i	.
O=C(CCC(=O)Nc1ccc(F)cc1)N/N=C/c1ccc(O)cc1O	9.2µM*	-17.9%	i	-13.4%	i	37.8%
O=C(NCc1ccc2c(c1)OCO2)c1ccc2c(c1)N(Cc1ccccc1F)C(=O)c1ccccc1S2=O (stereo not drawn)	.	.	i	.	i	.
COc1ccc(N2CC(NC(=O)COc3ccccc3C)CC2=O)cc1OC (stereo not drawn)	.	.	i	.	i	.
CCc1ccc(S(=O)(=O)c2nnn3c2nc(Nc2ccc(C)c(Cl)c2)c2sccc23)cc1	.	.	i	.	i	.
O=C(C1CCCC1)N1CCC(CO)(Cc2ccccc2Cl)CC1	-1.9%	-17.5%	?	-20.8%	i	-0.2%
CCCc1nc([N+](=O)[O-])c(S(=O)(=O)c2ccccc2)n1CC(C)C	?	?	i	-9.7%	?	?
O=C(COc1ccccc1Cl)N(Cc1cccc(F)c1)C1CCS(=O)(=O)C1 (stereo not drawn)	.	.	i	.	i	.
CCOC(=O)c1ccc(NC(=O)COc2ccccc2CNC2CCCC2)cc1	3.8%	23.1µM*	?	23.1µM*	?	4.7%
CCCOc1ccc(-c2nn(-c3ccccc3)cc2C2NC(=O)NC(C)=C2C(=O)OC(C)C)cc1 (stereo not drawn)	.	.	?	.	i	.
CCCCN(CC)CCNC(=O)c1cc2c(-c3ccc(Cl)cc3)nn(C)c2s1	?	20.6µM*	23.1µM*	20.6µM*	?	18.4µM*
CCN(CC)CCCNC(=O)c1sc2nc(-c3ccc(F)cc3)cn2c1C	?	?	16.4µM*	?	i	23.1µM*
Cc1ccc(-c2nc(SCC(=O)N3CCc4ccccc43)c3c(=O)n(C)c(=O)n(C)c3n2)cc1	.	.	i	.	i	.
CC(NC(=S)NCCc1ccccc1)C(c1cccs1)N1CCN(Cc2ccccc2)CC1 (stereo not drawn)	20.6µM*	?	i	?	?	?
COc1ccc(CCNC(=O)CCCCn2c(=O)c3ccccc3n(CC(=O)Nc3ccc(C)cc3C)c2=O)cc1OC	.	.	i	.	i	.
O=C(Nc1ccc(N2CCOCC2)nc1)c1ccc(C(F)(F)F)cc1	-5.6%	-19.8%	8.2µM*	-16.4%	?	-2.1%
CCc1ccc(-c2nc(SCC(=O)NCC3CCCO3)c(-c3ccc(F)cc3)[nH]2)cc1 (stereo not drawn)	.	.	i	.	i	.
CCCCCCNc1ccc(/C=C/c2ccnc3ccccc23)cc1	.	.	?	.	i	.
COc1ccc(C(=O)N2CCOC2CNC(=O)C(=O)NCc2ccc(Cl)cc2)cc1 (stereo not drawn)	-5.8%	-10.4%	23.1µM*	-6.0%	i	2.3%
COc1ccc([N+](=O)[O-])cc1NC(=O)C(C)OC(=O)Cc1ccc(OC)c(OC)c1 (stereo not drawn)	2.2%	-10.8%	14.6µM*	-0.1%	i	2.6%
COc1ccc(NC(=O)CCC(=O)Nc2cc(OC)c(NC(=O)c3cccs3)cc2OC)cc1	-3.3%	22.6%	i	10.8%	i	-2.1%
CC(=O)c1cc(-c2ccc(F)cc2)n(CCC(=O)NC2CCCCC2)c1C	.	.	i	.	i	.
COc1ccc(-c2c(C)nn3c(N4CCOCC4)cc(C)nc23)cc1OC	-6.8%	3.4%	i	-15.4%	i	14.4%
CCOC(=O)c1c(NC(=O)c2cc(-c3ccc(Cl)s3)nc3ccccc23)sc(C(N)=O)c1C	-6.9%	1.4%	i	9.2%	?	?
COc1cc(N=Nc2cccc(S(N)(=O)=O)c2)c2ccccc2c1N	13.7%	14.6µM*	i	20.6µM*	23.1µM*	?
SMILES	SW480 rereplic	HT1080 IDH1KD tx	KB-V1 cytotox	HT1080NT lethal	KB-3-1 tox	MCF10A rerep
O=C(NCc1ccco1)c1ccc2c(c1)N(Cc1ccccc1F)C(=O)c1ccccc1S2=O (stereo not drawn)	.	.	i	.	i	.
Cc1ccc(NS(=O)(=O)c2cc(-c3n[nH]c(=O)c4ccccc34)ccc2C)cc1	23.1µM*	14.6µM*	20.6µM*	18.4µM*	11.6µM*	?
CN(C)CCCN(Cc1cc2cc3c(cc2[nH]c1=O)OCO3)C(=S)Nc1cccc(Cl)c1	?	-21.8%	i	14.6µM*	i	15.8µM*
CCc1ccccc1NC(=O)c1sc2nc3n(c(=O)c2c1C)CCC3	.	.	i	.	i	.
CC(C)C(N)c1csc(Nc2nncc3ccccc23)n1 (stereo not drawn)	.	?	?	?	i	.
CCOc1ccc(-c2cc(C(=O)NCc3ccccc3Cl)c3ccccc3n2)cc1	.	.	i	.	i	.
COc1cc(OC)c(OC)cc1NC(=O)CC1COc2ccccc2O1 (stereo not drawn)	1.6%	6.4%	14.6µM*	4.7%	i	5.4%
CC(=O)c1sc2nc(C)c3c(c2c1N)CCCC3	14.6µM*	-13.5%	?	-0.7%	?	18.4µM*
Cc1ccc2nc(NC(=O)c3ccc(S(=O)(=O)N4CCC(C)CC4)cc3)sc2c1	.	.	i	.	i	.
Cc1nnc2sc(-c3ccncc3)nn12	-1.2%	3.4%	i	-0.1%	i	5.1%
Cc1ccc(P(=O)(O)c2ccc(C)cc2)cc1	21.0%	-2.7%	i	-5.9%	i	54.2%
N#CC(c1nc2ccccc2nc1N1CCCC1)S(=O)(=O)c1ccccc1 (stereo not drawn)	-4.4%	12.8%	20.6µM*	5.1%	?	25.5%
CCOC(=O)Nc1ccc2c(c1)N(C(=O)CCN(CC)CC)c1ccccc1S2=O (stereo not drawn)	5.7%	25.9µM*	i	16.4µM*	?	?
COc1ccccc1-n1c(N)c(C(=O)NCC2CCCO2)c2nc3ccccc3nc21 (stereo not drawn)	11.2µM*	-1.7%	i	-17.3%	i	?
CCC1=Nc2cc(C(=O)NCc3ccco3)ccc2Sc2ccc(Cl)cc21	7.94µM*	?	1.46µM*	5.17µM*	1.46µM*	3.66µM*
Cc1ccc2cccnc2c1NC(=S)NC(=O)c1ccccc1	9.5%	?	14.6µM*	11.2µM*	i	14.2%
C[C@@H](CSc1ccc(Br)cc1)CN1CC[C@H](NC(=O)OCc2ccccc2)CCC1=O	4.7%	-27.9%	14.6µM*!	-18.6%	?	?
COc1ccc(-n2nnnc2SCC(=O)c2cccc(OC)c2)cc1	-5.5%	-2.8%[9.24 µM]	i	22.4µM*	i	?
COc1ccccc1CNc1nc2cc(-c3ccc(OC)c(OC)c3)sc2c(=O)n1C	.	-11.4%	9.2µM*	-24.0%	?	.
COc1ccccc1-c1ncn(Cc2cccc(-c3ccccc3)c2)c1CC(C)C	.	?	16.4µM*	18.4µM*	?	.
CC(C)(C)OC(=O)N1CCC(c2c(C(=O)NCCCN3CCc4ccccc4C3)cnn2-c2ccccc2)CC1	.	.	i	.	i	.
